Assay results taken from PubChem BioAssay (NCATS).
Where “and” joins values, the source holds several entries; their conditions need not be identical. Equal entries are not always repeated. Inconclusive results are not listed. Calls of active or inactive are those of the source. Calls follow the shape of the dose curve; as a rule, active = well fitted curve in the direction sought with a large enough effect; inconclusive = small, poorly fitted or top-dose-only effect, or another doubt; inactive = no such curve, though single readings can be large; an effect the other way counts as inactive or inconclusive.

Assays:
[1] = biological target: Tyrosine-protein phosphatase non-receptor type substrate 1 (Homo sapiens) + Leukocyte surface antigen CD47 (Homo sapiens) (UniProt P78324+Q08722); experiment: CD47-SIRPalpha protein protein interaction - Alpha assay qHTS validation (AID 1347059);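 also: bead proximity luminescence from CD47 binding SIRPalpha after compound preincubation with SIRPalpha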; also: potency is read from the fitted curve at half-maximal effect
Chain of Tyrosine-protein phosphatase non-receptor type substrate 1 (Homo sapiens) + Leukocyte surface antigen CD47 (Homo sapiens) (P78324 whole entry, looked up): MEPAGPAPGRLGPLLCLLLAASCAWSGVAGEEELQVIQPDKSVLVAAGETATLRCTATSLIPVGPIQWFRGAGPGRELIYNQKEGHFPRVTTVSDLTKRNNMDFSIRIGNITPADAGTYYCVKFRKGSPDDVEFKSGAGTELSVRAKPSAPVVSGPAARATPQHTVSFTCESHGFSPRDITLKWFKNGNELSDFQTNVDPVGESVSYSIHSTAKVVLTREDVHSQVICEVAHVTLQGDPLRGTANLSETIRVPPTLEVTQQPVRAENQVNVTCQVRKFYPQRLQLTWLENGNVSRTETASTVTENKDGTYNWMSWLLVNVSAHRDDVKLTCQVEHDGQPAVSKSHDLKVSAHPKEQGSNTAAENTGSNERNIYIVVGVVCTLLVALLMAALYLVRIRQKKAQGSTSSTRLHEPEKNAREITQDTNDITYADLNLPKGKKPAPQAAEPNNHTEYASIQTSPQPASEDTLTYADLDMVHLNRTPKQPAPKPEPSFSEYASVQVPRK
Chain of Tyrosine-protein phosphatase non-receptor type substrate 1 (Homo sapiens) + Leukocyte surface antigen CD47 (Homo sapiens) (Q08722 whole entry, looked up): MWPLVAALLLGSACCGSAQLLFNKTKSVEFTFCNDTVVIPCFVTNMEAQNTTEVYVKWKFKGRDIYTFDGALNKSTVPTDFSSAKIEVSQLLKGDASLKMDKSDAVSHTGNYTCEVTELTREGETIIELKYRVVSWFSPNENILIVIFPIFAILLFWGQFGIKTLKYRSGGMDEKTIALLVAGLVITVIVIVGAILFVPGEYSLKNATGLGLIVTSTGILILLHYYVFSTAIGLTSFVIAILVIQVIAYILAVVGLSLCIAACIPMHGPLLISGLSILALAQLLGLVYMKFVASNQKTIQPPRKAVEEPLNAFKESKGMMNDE
Method in brief: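 SIRPalpha-biotin 25 nM + cpd, 30 min RT, dark; add CD47-His 12.5 nM, 30 min; add Ni-NTA/SAV beads 10 ug/mL, 30 min; AlphaScreen. Buffer PBS pH 7.4 + 0.05% IGEPAL CA-630. Non-biotinylated SIRPalpha as control inhibitor.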

[2] = biological target: Parathyroid hormone/parathyroid hormone-related peptide receptor (Homo sapiens) (UniProt Q03431); experiment: qHTS for PTHR1 Agonists: Optimization Screen against the NCGC LOPAC library (AID 1347079);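 also: GloSensor cAMP luminescence in HEK-293 GP2 cells expressing human PTHR1 with IBMX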
Chain of Parathyroid hormone/parathyroid hormone-related peptide receptor (Homo sapiens) (Q03431 whole entry, looked up): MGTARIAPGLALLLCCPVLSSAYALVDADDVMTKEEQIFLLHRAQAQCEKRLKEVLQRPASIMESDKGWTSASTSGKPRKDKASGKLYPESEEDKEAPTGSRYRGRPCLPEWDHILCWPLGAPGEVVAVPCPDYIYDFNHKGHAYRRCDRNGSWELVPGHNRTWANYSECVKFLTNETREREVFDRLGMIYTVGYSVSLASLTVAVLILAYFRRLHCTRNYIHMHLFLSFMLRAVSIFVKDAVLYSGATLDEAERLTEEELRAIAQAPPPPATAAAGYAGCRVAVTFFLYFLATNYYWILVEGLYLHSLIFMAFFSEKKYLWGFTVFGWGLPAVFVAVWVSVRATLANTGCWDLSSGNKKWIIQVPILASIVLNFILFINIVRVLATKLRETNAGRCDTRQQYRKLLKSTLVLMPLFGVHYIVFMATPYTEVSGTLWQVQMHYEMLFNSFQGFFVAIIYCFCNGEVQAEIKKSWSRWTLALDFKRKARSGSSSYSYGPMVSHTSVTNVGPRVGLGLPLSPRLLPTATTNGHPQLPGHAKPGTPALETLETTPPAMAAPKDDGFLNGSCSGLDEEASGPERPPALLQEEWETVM
Method in brief: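 HEK-293 GP2 cells, PTHR1 + GloSensor cAMP; 3000 cells/well, o/n. Luciferin + IBMX 0.5mM each (stock), 1 hr 37C. Cpd titration, 1 hr 37C. Lum after 15 min RT. Ctrl M-PTH(1-15) top 10uM.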

[3] = qHTS of pediatric cancer cell lines to identify multiple opportunities for drug repurposing: Primary screen for TC32 cells (AID 1347089); also: nearly all actives have a fitted effect of over 60% in size; also: potency is read from the fitted curve at half-maximal effect
Method in brief: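 In the primary qHTS, MIPE compounds were tested at 11 concentrations (0.78 nM to 46 µM) and NPC compounds at 8 (0.59 nM to 46 µM) on TC32 cells for 48 h. CellTiter-Glo luminescence gave viability.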

[4] = qHTS of pediatric cancer cell lines to identify multiple opportunities for drug repurposing: Primary screen for DAOY cells (AID 1347090); also: nearly all actives have a fitted effect of over 55% in size; also: potency is read from the fitted curve at half-maximal effect
Method in brief: (§1)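 Viability measured as metabolically active cells via CellTiter-Glo luminescence following 48 hours of compound exposure, 11-point dilutions in confirmatory testing. 500-1,000 cells/well plated 5 hours before dosing; controls were DMSO and 2.3 µM bortezomib.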

[5] = qHTS of pediatric cancer cell lines to identify multiple opportunities for drug repurposing: Primary screen for SJ-GBM2 cells (AID 1347091); also: potency is read from the fitted curve at half-maximal effect
Method in brief: as §1

[6] = qHTS of pediatric cancer cell lines to identify multiple opportunities for drug repurposing: Primary screen for A673 cells (AID 1347092); also: nearly all actives have a fitted effect of over 45% in size; also: potency is read from the fitted curve at half-maximal effect
Method in brief: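 48 h compound exposure, A673, 500-1,000 cells/well, 37 degrees C/5% CO2. MIPE: 11-point, 0.78 nM-46 µM; NPC: 8-point, 0.59 nM-46 µM (final). Readout CellTiter-Glo luminescence after 15 min RT.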

[7] = qHTS of pediatric cancer cell lines to identify multiple opportunities for drug repurposing: Primary screen for SK-N-MC cells (AID 1347093); also: potency is read from the fitted curve at half-maximal effect
Method in brief: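 Metabolically active cells were quantified by ATP-dependent luminescence (CellTiter-Glo, 15 min at room temperature) following 48 h treatment. Cells had been plated at 500-1,000 per well and settled for 5 h beforehand.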

[8] = qHTS of pediatric cancer cell lines to identify multiple opportunities for drug repurposing: Primary screen for BT-37 cells (AID 1347094); also: potency is read from the fitted curve at half-maximal effect
Method in brief: (§2)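 Viability was measured as metabolically active cells after 48 hours of treatment, read by CellTiter-Glo luminescence. Compounds were tested at multiple final concentrations, giving concentration-response curves.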

[9] = qHTS of pediatric cancer cell lines to identify multiple opportunities for drug repurposing: Primary screen for NB-EBc1 cells (AID 1347095); also: potency is read from the fitted curve at half-maximal effect
Method in brief: as §2

[10] = qHTS of pediatric cancer cell lines to identify multiple opportunities for drug repurposing: Primary screen for U-2 OS cells (AID 1347096); also: nearly all actives have a fitted effect of over 50% in size; also: potency is read from the fitted curve at half-maximal effect
Method in brief: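 Viability after 48 h compound treatment at 37C, 500-1,000 cells/well, read as ATP luminescence with CellTiter-Glo. Primary screens used 11-point (MIPE, 0.78 nM-46 µM) or 8-point (NPC, 0.59 nM-46 µM) final concentrations; follow-up screens used 11-point dilutions.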

Measured: Potency

NCCS(=O)(=O)O
inactive: [1] | [2] | [3] | [4] | [5] | [6] | [7] | [8] | [9] | [10]

Clc1ccc2c(c1)C(N1CCNCC1)=Nc1ccccc1O2
inactive: [1] | [2] | [3] | [4] | [5] | [6] | [7] | [8] | [9] | [10]

NCCc1cnc[nH]1
inactive: [1] | [2] | [3] | [4] | [5] | [6] | [7] | [8] | [9] | [10]

OCCN1CCN(CCCN2c3ccccc3Sc3ccc(C(F)(F)F)cc32)CC1
inactive: [1] | [2] | [3] | [4] | [10]
active: [5] 20.9 µM | [6] 18.7 µM | [7] 2.09 µM | [8] 13.7 µM

COC(=O)Nc1nc2ccc(C(=O)c3cccs3)cc2[nH]1
active: [3] 46.6 nM and 236 nM | [4] 11.8 nM and 106 nM | [5] 1 nM and 119 nM | [6] 0.0059 µM | [7] 4.7 nM and 94.4 nM | [8] 15.3 nM and 276 nM | [9] 1 nM and 84.1 nM
inactive: [1] | [2]

COc1cc2c(c(OC)c1OC)-c1ccc(OC)c(=O)cc1[C@@H](NC(C)=O)CC2
active: [3] 7.5 nM and 1.3 nM | [4] 8.4 nM | [5] 42.2 nM and 1 nM | [6] 0.0067 µM | [7] 4.2 nM and 1 nM | [8] 6.2 nM and 172 nM | [9] 42.2 nM and 1 nM
inactive: [1] | [2]

O=C(Nc1ccc([N+](=O)[O-])cc1Cl)c1cc(Cl)ccc1O
inactive: [1] | [2] | [3]
active: [4] 1.46 µM and 1.18 µM | [5] 1.3 µM and 743 nM | [6] 4.69 µM | [7] 1.3 µM and 833 nM | [8] 1.69 µM and 1.37 µM | [9] 4.11 µM and 743 nM

CN1C2CCC1CC(OC(=O)C(CO)c1ccccc1)C2 (centres undefined)
inactive: [1] | [2] | [3] | [4] | [5] | [6] | [7] | [8] | [9] | [10]

CN1CCN2c3ccccc3Cc3ccccc3C2C1 (centres undefined)
inactive: [1] | [2] | [3] | [4] | [5] | [6] | [7] | [8] | [9] | [10]

NC(CO)C(=O)NNCc1ccc(O)c(O)c1O (centres undefined)
active: [1] 13.1 µM | [6] 23.5 µM
inactive: [2] | [3] | [4] | [5] | [7] | [8] | [9] | [10]

Cn1ccc2cc3c(cc21)CCN3C(=O)Nc1cccnc1
inactive: [1] | [2] | [3] | [4] | [5] | [7] | [8] | [9] | [10]
active: [6] 11.8 µM

Nc1c2c(nc3ccccc13)CCCC2
inactive: [1] | [2] | [3] | [4] | [5] | [6] | [7] | [8] | [9] | [10]

O=C1c2c(O)ccc(O)c2C(=O)c2c(NCCNCCO)ccc(NCCNCCO)c21
inactive: [2]
active: [1] 0.826 µM | [3] 658 nM and 59.2 nM | [4] 2.96 µM and 2.66 µM | [5] 332 nM and 422 nM | [6] 590 nM and 168 nM | [7] 235 nM and 1 nM | [8] 243 nM and 38.9 nM | [9] 74.3 nM and 59.6 nM | [10] 18.7 µM and 10.6 µM

O=C(c1ccc(F)cc1)C1CCN(CCn2c(=O)[nH]c3ccccc3c2=O)CC1
inactive: [1] | [2] | [3] | [4] | [5] | [6] | [7] | [8] | [9] | [10]

CCCNCC(O)COc1ccccc1C(=O)CCc1ccccc1 (centres undefined)
inactive: [1] | [2] | [3] | [4] | [5] | [6] | [8] | [9] | [10]

CC(CCc1ccc(O)cc1)NCCc1ccc(O)c(O)c1 (centres undefined)
inactive: [1] | [2] | [3] | [4] | [5] | [8] | [10]

COc1cc2nc(N3CCN(C(=O)c4ccco4)CC3)nc(N)c2cc1OC
inactive: [1] | [2] | [3] | [5] | [9]
active: [6] 14.8 µM | [7] 11.8 µM | [8] 24.3 µM

Cc1cc(C(C)(C)C)c(O)c(C)c1CC1=NCCN1
inactive: [1] | [2] | [3] | [4] | [5] | [6] | [8] | [9] | [10]

CNCCCC12CCC(c3ccccc31)c1ccccc12
inactive: [1] | [2] | [3] | [9]
active: [6] 21.1 µM and 23.5 µM | [7] 23.5 µM

Clc1ccccc1C(c1ccccc1)(c1ccccc1)n1ccnc1
inactive: [1] | [2] | [3] | [4] | [10]

COc1ccccc1OCC(O)CN1CCN(CC(=O)Nc2c(C)cccc2C)CC1 (centres undefined)
inactive: [1] | [2] | [3] | [4] | [5] | [6] | [8] | [9] | [10]
